The text below walks through data of PubChem BioAssay.

SMILES strings stand for the structures. A number with no mark means an inactive call. For part of these data: Measured potencies and affinities stand elsewhere. The list shows a part of the results. Calls of active or inactive are those of the source.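 How the source made its calls, unless noted: active means membrane potential signal shifting up or down by more than 3 SD of buffer-only wells, on both duplicate plates; inactive means the rest.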

One may read the inhibition as the share of the control response that was lost under treatment.

Assay [1] concerns TRPC4 beta (transient receptor potential cation channel C4), mouse. Briefly: TRPC4 cation channel opening, retest – cell-based, Fluo4 calcium, HEK293 TRPC4beta/mu-opioid, duplicates, 10 µM, confirmation (AID 2426;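 active means fluorescence ratio normalized to control raised more than 50% in primary screen plus both repeat runs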;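 on activation: percent rise of integrated ratio over buffer wells lacking compound which define 0%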). Conditions: Fluo4 calcium fluorescence, at 10 µM; stronger effect = higher value.
In assay [2] the test system is transient receptor potential cation channel C4 beta (TRPC4), mouse. Briefly: TRPC4 cation channel opening, second retest – cell-based, second round, Fluo4, HEK293 TRPC4beta/mu-opioid, 1 µM, confirmation (AID 2461;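 active means primary screen active and over 50% activation in each of two duplicate runs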). Conditions: Fluo4 calcium fluorescence, at 1 µM; stronger effect = higher value.
Assay [3] deals with TRPC4 (transient receptor potential cation channel C4 beta), mouse. Briefly: potentiation of DAMGO EC20 TRPC4 response – cell-based, second round, Fluo-4, HEK293 TRPC4beta/mu-opioid, 1 µM, confirmation (AID 2554;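 active means primary screen hit whose fluorescence ratio, in both repeats, exceeds the weak agonist control mean by 3 SD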). Conditions: DAMGO EC20, Fluo-4 calcium flux, at 1 µM; stronger effect = higher value. On the technique in general: A change in cytosolic calcium serves as a functional read-out for many receptors and channels.

Assay [4] concerns TRPC4 beta (transient receptor potential cation channel C4), mouse. Briefly: potentiation of DAMGO EC20 TRPC4 response – cell-based, Fluo-4, HEK293 TRPC4beta/mu-opioid, confirmation (AID 2555;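 active means primary screen hit whose calcium fluorescence ratio, in both repeats, exceeds the weak agonist control mean by 3 SD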). The note with it: DAMGO EC20, Fluo-4 calcium flux, at 10 µM; stronger effect = higher value.
Assay [5] concerns the target Short transient receptor potential channel 4 (Mus musculus) (UniProt Q9QUQ5). Briefly: blockers of DAMGO-evoked TRPC4 calcium flux – cell-based, Fluo4, HEK293 TRPC4beta/mu-opioid, confirmation (AID 2636;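 active means calcium signal cut by more than 3 SD below the full-agonist control yet still positive, in both repeats and the earlier primary screen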). Conditions: at 10 µM; stronger effect = higher value.
For assay [6] the target is unchanged. Briefly: blockers of DAMGO-evoked TRPC4 calcium flux – cell-based, second round, Fluo4, HEK293 TRPC4beta/mu-opioid, 1 µM, confirmation (AID 2637;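 active means calcium signal ratio cut to more than 3 SD under the fully stimulated control mean yet still positive, in both repeats and the primary screen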). Conditions: at 1 µM; stronger effect = higher value.
Assay [7] has the same target. Briefly: potentiation of DAMGO-evoked TRPC4 calcium signal – cell-based, HEK293 TRPC4/mu-opioid, Fluo-4 calcium, EC20 DAMGO, dose response (AID 434941;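 active means earlier screen potentiator hit that boosts the TRPC4 ion channel at some dose, with a dose response; inactive means no potentiation, no dose response, or not a prior hit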;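 further: calcium entry triggered by an EC20 dose of DAMGO at the co-expressed mu-opioid receptor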).
Assay [8] deals with Short transient receptor potential channel 6 (Mus musculus) (UniProt Q61143). Briefly: TRPC6 blockade by TRPC4 inhibitor hits – cell-based, HEK293, membrane potential dye, duplicate, selectivity assay for TRPC4 inhibitor project, confirmation (AID 434948;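 active means active in primary screen and both duplicates, each dropping signal beyond three positive-control SD with fluorescence still positive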). The note with it: HEK293 TRPC6, membrane potential dye fluorescence, at 10 µM, stimulated with maximal-effect acetylcholine; stronger effect = higher value.
Short transient receptor potential channel 6 (Mus musculus), sequence (Q61143 whole entry, looked up): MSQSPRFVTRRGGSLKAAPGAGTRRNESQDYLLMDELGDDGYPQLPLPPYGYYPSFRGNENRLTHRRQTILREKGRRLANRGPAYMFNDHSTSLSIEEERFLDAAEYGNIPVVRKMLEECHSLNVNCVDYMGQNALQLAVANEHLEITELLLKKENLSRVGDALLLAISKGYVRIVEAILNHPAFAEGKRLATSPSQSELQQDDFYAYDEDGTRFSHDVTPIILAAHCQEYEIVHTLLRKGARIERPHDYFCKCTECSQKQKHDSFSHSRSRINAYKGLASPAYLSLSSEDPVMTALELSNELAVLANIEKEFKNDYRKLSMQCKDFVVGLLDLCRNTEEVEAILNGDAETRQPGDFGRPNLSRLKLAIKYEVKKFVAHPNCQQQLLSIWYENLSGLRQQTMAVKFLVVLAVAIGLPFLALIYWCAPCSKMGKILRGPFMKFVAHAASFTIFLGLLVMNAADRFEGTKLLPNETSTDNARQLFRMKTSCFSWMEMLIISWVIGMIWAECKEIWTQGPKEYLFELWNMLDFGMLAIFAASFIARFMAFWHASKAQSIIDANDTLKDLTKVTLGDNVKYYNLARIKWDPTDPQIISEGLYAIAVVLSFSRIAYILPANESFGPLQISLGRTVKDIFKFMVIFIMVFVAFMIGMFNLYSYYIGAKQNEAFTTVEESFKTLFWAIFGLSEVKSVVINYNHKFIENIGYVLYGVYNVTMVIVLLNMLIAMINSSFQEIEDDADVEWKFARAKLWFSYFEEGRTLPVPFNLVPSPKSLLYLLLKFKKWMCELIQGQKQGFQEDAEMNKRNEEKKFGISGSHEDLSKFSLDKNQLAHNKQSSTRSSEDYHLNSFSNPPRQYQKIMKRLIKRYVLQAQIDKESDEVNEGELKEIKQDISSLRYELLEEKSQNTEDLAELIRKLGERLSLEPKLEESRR

The target is the same in assay [9]. Briefly: TRPC6 opening by TRPC4 activator hits – cell-based, HEK293, membrane potential dye, duplicate, selectivity assay for TRPC4 activator project, confirmation (AID 434950;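 active means membrane potential signal rise above negative control mean plus 3 SD in both duplicates, also active in the earlier TRPC4 screen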;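 on activation: 0% = buffer only wells and 100% = acetylcholine maximal-effect wells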). The note with it: HEK293 TRPC6, membrane potential fluorescence, at 10 µM; activation: stronger effect = higher value; outcome: activation.
Assay [10] has the same target. Briefly: positive modulators of mouse TRPC6 channel – HEK293 cells, membrane potential dye, duplicate, selectivity assay for TRPC4 potentiator project, confirmation (AID 434952;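 active means compound raising the membrane signal above positive-control mean plus 3 SD in both repeats, and a primary screen hit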). The note with it: HEK293 TRPC6, membrane potential dye fluorescence, at 10 µM, maximal acetylcholine added after compound; stronger effect = higher value.
In assay [11] the target is Short transient receptor potential channel 4 (Mus musculus) (UniProt Q9QUQ5). Briefly: calcium flux activators in TRPC4/5HT1a cells, counter-screen for TRPC4 activator project, cell-based, second counter screen, HEK293 TRPC4/5HT1a, Fluo-4 (AID 434977;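 active means calcium signal rise above buffer-control mean plus 5 SD in both duplicates, and also a hit in the primary screen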;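 further: plate controls were assay buffer for no effect and maximal serotonin response for full effect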). Conditions: Fluo-4 calcium flux, at 10 µM; stronger effect = higher value.
Short transient receptor potential channel 4 (Mus musculus), sequence (Q9QUQ5 whole entry, looked up): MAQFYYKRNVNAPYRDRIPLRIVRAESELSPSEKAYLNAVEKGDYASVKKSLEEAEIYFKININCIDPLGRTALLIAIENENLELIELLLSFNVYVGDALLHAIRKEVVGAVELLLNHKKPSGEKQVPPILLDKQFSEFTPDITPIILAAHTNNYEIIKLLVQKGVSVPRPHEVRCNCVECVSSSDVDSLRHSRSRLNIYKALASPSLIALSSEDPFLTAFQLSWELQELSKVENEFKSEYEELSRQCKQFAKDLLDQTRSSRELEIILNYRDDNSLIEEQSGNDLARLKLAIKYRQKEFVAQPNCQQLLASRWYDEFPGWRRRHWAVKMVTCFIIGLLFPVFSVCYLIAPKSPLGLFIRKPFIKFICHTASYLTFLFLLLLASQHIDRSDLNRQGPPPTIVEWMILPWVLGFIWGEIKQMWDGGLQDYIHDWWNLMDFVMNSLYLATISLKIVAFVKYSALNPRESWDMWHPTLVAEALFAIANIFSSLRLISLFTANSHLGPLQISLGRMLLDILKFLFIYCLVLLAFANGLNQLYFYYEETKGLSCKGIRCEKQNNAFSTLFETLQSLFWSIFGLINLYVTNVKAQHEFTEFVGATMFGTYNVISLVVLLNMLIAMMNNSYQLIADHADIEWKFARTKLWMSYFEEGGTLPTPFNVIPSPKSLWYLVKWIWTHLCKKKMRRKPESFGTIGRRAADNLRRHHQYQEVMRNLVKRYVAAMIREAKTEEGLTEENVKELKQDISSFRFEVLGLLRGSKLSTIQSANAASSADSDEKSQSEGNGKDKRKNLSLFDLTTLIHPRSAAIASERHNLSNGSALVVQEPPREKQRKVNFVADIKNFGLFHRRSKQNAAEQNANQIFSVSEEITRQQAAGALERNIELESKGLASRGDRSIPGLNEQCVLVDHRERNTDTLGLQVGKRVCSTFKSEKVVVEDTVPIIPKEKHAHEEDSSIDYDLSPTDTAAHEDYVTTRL
Assay [12] is described as follows: serotonin-gated TRPC4 signal block – cell-based, second counter screen, HEK293 TRPC4/5HT1a, Fluo-4, counter-screen for TRPC4 inhibitor project, confirmation (AID 434978;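 active means primary screen active whose calcium signal fell more than 3 SD beyond the full-serotonin control mean in both duplicate plates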;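 on outcome: serotonin given first at submaximal then at maximal dose after compound preincubation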). The note with it: Fluo-4 calcium flux, at 10 µM, serotonin added to trigger calcium flux; stronger effect = higher value. On the technique in general: A counterscreen serves to expose hits that act by an unwanted route or on another target.

Assay [13] concerns TRPC4 (mouse), co-expressed with 5HT1a in HEK293. Briefly: enhancement of serotonin-evoked TRPC4 response – cell-based, second counter screen, HEK293 TRPC4/5HT1a, Fluo-4, counter-screen for TRPC4 potentiator project, confirmation (AID 434979;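 active means signal rise over 3 SD above mean of control wells given weak agonist, in both repeats and first screen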). Conditions: Fluo-4 calcium flux, at 10 µM, serotonin added at its EC20 dose; stronger effect = higher value.
Assay [14] in a line: nonspecific calcium rise without TRPC4 – cell-based, HEK293 mu-opioid receptor line, counter-screen for TRPC4 activator project, confirmation (AID 449723;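 active means hit in primary screen, with calcium signal over 5 SD above buffer well mean in both duplicates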;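 further: counter screen cells carry the mu-opioid receptor alone and lack TRPC4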). Conditions: HEK293 mu-opioid cells, Fluo-4 calcium fluorescence, at 10 µM; stronger effect = higher value.
A short description of assay [15]: nonspecific potentiation of DAMGO calcium response – cell-based, HEK293 mu-opioid receptor line, counter-screen for TRPC4 allosteric potentiator project, confirmation (AID 449724;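 active means calcium signal rise more than 3 SD above the low-dose agonist control mean, in both duplicate plates and the primary screen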). Conditions: HEK293 mu-opioid receptor cells, Fluo-4 calcium flux, at 10 µM, compound added before EC20 DAMGO stimulus; stronger effect = higher value.
Assay [16] can be described thus: nonspecific flux increase, KCNQ1-free cells – parental CHO cells, counter-screen for KCNQ1 potentiator project (AID 493006;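 active means duplicate-averaged activation above buffer control mean plus 5 SD of those controls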;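 further: fluorescence ratio of max minus min over baseline after K+ and Tl+ depolarization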). The note with it: parental CHO-K1 cells, FluxOR thallium flux, at 10 µM; stronger effect = higher value.
The target of assay [17] is Potassium voltage-gated channel subfamily KQT member 1 (Homo sapiens) (UniProt P51787). Briefly: enhancement of KCNQ1 channel thallium flux – FluxOR thallium flux, CHO cells, duplicates, confirmation (AID 493007;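 active means potentiation averaged over duplicate wells exceeding buffer-only control mean by more than 3 SD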;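 further: 0% = buffer-only wells and 100% = R-L3 activator control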). The note with it: KCNQ1 cell line, FluxOR thallium flux fluorescence, at 10 µM; stronger effect = higher value, % of reference activator effect, buffer zero.
Potassium voltage-gated channel subfamily KQT member 1 (Homo sapiens), sequence (P51787 whole entry, looked up): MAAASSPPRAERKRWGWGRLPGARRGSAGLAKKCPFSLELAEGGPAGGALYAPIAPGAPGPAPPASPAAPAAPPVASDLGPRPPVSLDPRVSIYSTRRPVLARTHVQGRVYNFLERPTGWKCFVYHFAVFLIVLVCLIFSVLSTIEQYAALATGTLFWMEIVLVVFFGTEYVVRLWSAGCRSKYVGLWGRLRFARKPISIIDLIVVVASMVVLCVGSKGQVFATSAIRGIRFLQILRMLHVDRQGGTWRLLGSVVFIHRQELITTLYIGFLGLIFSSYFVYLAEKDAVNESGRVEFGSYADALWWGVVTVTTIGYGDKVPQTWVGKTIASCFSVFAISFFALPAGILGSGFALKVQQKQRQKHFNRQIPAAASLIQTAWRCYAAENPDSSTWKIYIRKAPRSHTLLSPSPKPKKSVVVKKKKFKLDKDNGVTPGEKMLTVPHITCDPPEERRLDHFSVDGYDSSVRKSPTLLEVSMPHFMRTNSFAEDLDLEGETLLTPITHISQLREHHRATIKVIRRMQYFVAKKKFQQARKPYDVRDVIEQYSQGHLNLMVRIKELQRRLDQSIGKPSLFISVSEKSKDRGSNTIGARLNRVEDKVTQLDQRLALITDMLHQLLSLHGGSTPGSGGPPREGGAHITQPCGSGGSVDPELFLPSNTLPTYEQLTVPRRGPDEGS
Assay [18] addresses Potassium voltage-gated channel subfamily KQT member 2 (Rattus norvegicus) (UniProt O88943). Briefly: KCNQ2 thallium flux enhancement – KCNQ2-CHO-K1 cells, selectivity assay for KCNQ1 potentiator project (AID 493009;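 active means mean duplicate potentiation above the buffer control mean plus 5 SD of buffer wells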;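 further: assay conditions were tuned for KCNQ1 rather than KCNQ2 modulators; signal is max minus min fluorescence divided by baseline after thallium stimulus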). Conditions: FluxOR thallium flux fluorescence, at 10 µM; stronger effect = higher value, scaled: buffer 0, activator control 100.
Assay [19] addresses Potassium voltage-gated channel subfamily KQT member 1 (Homo sapiens) (UniProt P51787). Briefly: KCNQ1 activators by electrophysiology – IonWorks patch clamp, KCNQ1-CHO cells, orthogonal assay for KCNQ1 potentiator project, confirmation (AID 493184;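 active means current rise at least 3 SD above the untreated control mean in each of two repeat wells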). Conditions: automated patch clamp current, at 10 µM; stronger effect = higher value. In general terms: The patch-clamp technique gives a direct electrical read-out from membranes.

Assay [20] concerns the target Short transient receptor potential channel 4 (Mus musculus) (UniProt Q9QUQ5). Briefly: DAMGO-gated TRPC4 membrane potential modulation – cell-based, second specificity screen, HEK293 TRPC4/mu-opioid, selectivity assay for TRPC6 inhibitor project, confirmation (AID 2776;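 active means compounds whose fluorescence signal differed from control wells by over 3 SD, either direction, in both duplicate plates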). Conditions: HEK293 TRPC4/MOR, membrane potential dye fluorescence, at 10 µM, channel activated by saturating DAMGO dose; stronger effect = higher value.

For assay [21], the system named is transient receptor potential cation channel C4 (TRPC4), mouse. Briefly: membrane potential change in TRPC4 cells – cell-based, HEK293 TRPC4/mu-opioid, membrane potential dye, selectivity assay for TRPC6 inhibitor project, confirmation (AID 2777;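 active means rise or fall in signal beyond 3 SD of buffer-only wells in both replicate plates, either sign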;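 further: integrated kinetic ratio of fluorescence range over baseline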). Conditions: membrane potential fluorescence, at 10 µM.
Assay [22] can be described thus: parental HEK293 depolarization signal interference – cell-based, second counter screen, counter-screen for TRPC6 inhibitor project, confirmation (AID 2779;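 active means membrane potential signal moving either way by over 3 SD of the maximum-effect control, in both duplicate plates, meaning non-specific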). Conditions: parental HEK293 membrane potential dye fluorescence; at 10 µM; maximal acetylcholine challenge after compound addition.
Assay [23] can be described thus: nonspecific voltage dye signal in HEK293 – cell-based, parental HEK293, counter-screen for TRPC6 inhibitor project, confirmation (AID 2780).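 On membrane potential signal change: plate controls were buffer EC0 wells for no effect and acetylcholine ECmax wells for full effect.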 The note with it: parental HEK293 membrane potential dye fluorescence; at 10 µM.
The target of assay [24] is Short transient receptor potential channel 6 (Mus musculus) (UniProt Q61143). Briefly: blockers of TRPC6 cation channel activity – HEK293 cells, membrane potential dye, duplicate, confirmation (AID 488960;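 active means fluorescence ratio falls more than 5 SD below the full-stimulation control mean, in both duplicate runs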;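 on inhibition: integrated fluorescence ratio of peak minus minimum over baseline after agonist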). Conditions: ACh-evoked depolarization, at 10 µM; stronger effect = higher value.
For assay [25] the target is unchanged. Briefly: mouse TRPC6 channel activators, confirmation, HEK293 cells, membrane potential dye, duplicate (AID 488961;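 active means ratio signal rise beyond 5 SD above unstimulated control wells' mean, seen in both duplicate runs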). The note with it: HEK293-TRPC6 membrane potential dye fluorescence, FDSS, at 10 µM; stronger effect = higher value.
The target in assay [26] is Short transient receptor potential channel 4 (Mus musculus) (UniProt Q9QUQ5). Briefly: block of DAMGO-driven TRPC4 calcium entry – cell-based, HEK293 TRPC4/mu-opioid, Fluo-4 calcium, dose response (AID 434942;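 active means primary screen inhibitor hit that blocks the TRPC4 channel at some tested dose, yielding a dose curve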).

Potassium voltage-gated channel subfamily KQT member 2 (Rattus norvegicus), sequence (O88943 whole entry, looked up): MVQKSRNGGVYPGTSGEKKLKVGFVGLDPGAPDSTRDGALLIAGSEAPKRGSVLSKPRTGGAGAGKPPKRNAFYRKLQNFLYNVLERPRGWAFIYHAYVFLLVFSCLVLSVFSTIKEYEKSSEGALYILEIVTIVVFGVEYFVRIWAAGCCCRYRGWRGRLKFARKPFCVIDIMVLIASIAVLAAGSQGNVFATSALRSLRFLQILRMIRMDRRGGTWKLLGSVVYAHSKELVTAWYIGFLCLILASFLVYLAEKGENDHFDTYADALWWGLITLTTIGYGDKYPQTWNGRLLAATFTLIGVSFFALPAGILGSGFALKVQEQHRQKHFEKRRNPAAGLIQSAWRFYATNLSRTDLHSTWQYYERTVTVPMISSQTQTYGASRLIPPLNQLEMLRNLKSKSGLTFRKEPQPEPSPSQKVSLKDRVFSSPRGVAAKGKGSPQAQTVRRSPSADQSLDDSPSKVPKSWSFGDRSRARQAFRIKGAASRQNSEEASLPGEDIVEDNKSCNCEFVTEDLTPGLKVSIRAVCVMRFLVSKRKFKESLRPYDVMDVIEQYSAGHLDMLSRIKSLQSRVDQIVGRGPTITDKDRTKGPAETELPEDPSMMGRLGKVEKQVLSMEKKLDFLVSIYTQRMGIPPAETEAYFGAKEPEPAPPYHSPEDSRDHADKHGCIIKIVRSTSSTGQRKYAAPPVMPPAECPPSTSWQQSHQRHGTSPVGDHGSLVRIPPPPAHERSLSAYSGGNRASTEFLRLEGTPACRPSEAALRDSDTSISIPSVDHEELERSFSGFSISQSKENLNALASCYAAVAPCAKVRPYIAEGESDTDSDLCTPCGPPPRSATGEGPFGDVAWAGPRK

Consider `CC(C)(C)c1ccc(C(=O)NC(=S)NNC(=O)COc2ccccc2)cc1`, for which the result in [1], in assay [2], in [3], in assay [4], in [6] and in [7] was inactive. Further, the result in assay [8], in [9], in assay [10], in assay [13], in assay [14] and in assay [15] was inactive. In addition, the result in assay [19] was inactive. In addition, the figures for the inhibition in assay [5] and in assay [12] were 78% (active) and 27.8% (active), respectively. In addition, the activation in assay [11] was 16.6% (active); in assay [16], 186% (active). For the same molecule, the potentiation in assay [17] was 59.5% (active); in assay [18], 208% (active).
In the case of `CC(C)c1ccc(OCC(O)Cn2cnc3ccccc32)cc1` (centres undefined), the molecule was classed as inactive in assay [20], in assay [21], in assay [22], in assay [23], in [24] and in assay [25].
As to `CCCCc1cc(O)c(CCCC)c(O)c1`, the activation in [1] was 63% (active); in assay [11], 44.6% (active); in [14] it was 34.5% (active). The outcome in assay [2], in [3], in assay [5], in [6], in assay [26] and in assay [8] was inactive. Besides, the outcome in assay [9], in [10], in assay [12], in assay [13] and in assay [15] was inactive. Also, in assay [4], the potentiation is 14% (active).
Consider `O=C1c2ccccc2C(=O)c2c1cccc2N1CCN(Cc2ccccc2)CC1`, for which the outcome in assay [20], in assay [22] and in assay [25] was inactive. Besides, in assay [21], the activity change, negative = inhibition is -17% (active). Besides, the membrane potential signal change in assay [23] is -264% (active). Besides, the inhibition in [24] is 59.7% (active).
In the case of `C[C@H](NC(=O)OC(C)(C)C)c1nnc(SCC(=O)Nc2ccc(Br)cc2)o1`, the molecule was called inactive in [20], in assay [21], in assay [22] and in assay [24]. Also, the membrane potential signal change in [23] is 0.29% (active).
`COc1ccccc1C1SCCN1C(=O)c1ccc([N+](=O)[O-])cc1` (centres undefined): the outcome in assay [20], in assay [21], in assay [22], in assay [23], in assay [24] and in assay [25] was inactive.
As for `CCOC(=O)c1c(NC(=O)COC(=O)Cc2c[nH]c3ccccc23)sc(C(=O)N(C)C)c1C`, the figures for the activation in assay [1], in [9] and in [11] were 194% (active), 46% (active) and 107% (active), respectively. Moreover, the outcome in assay [2], in [5], in assay [6], in assay [26], in assay [8] and in [10] was inactive. For the same molecule, the outcome in assay [12], in [14] and in assay [15] was inactive. Also, the potentiation was 15% (active) in assay [3], 55% (active) in assay [4] and 60% (active) in [13].
As to `CC(C)CCNc1nc(N2CCCC2)c2c(c1C#N)CCN(C)C2`, the figures for the inhibition in [20] and in assay [24] were 54% (active) and 71.5% (active), respectively. Further, in assay [21], the activity change, negative = inhibition was -16.9% (active). For the same molecule, the result in assay [22] and in assay [25] was inactive. In addition, in assay [23], the membrane potential signal change is -209% (active).
Take `CCCCCCCCCCOC(=O)C[N+](C)(C)CC1CCCCC1O` (centres undefined): the molecule was classed as inactive in assay [20], in assay [22], in assay [24] and in [25]. In addition, the activity change, negative = inhibition in [21] is 7.58% (active). Moreover, in [23], the membrane potential signal change is 2.25% (active).
